High-throughput results from PubChem BioAssay.
HEK293 tox – Cytotoxic Profiling in HEK 293 Cell Line of Diverse Libraries Using Quantitative High-Throughput Screening; AID 1345083, 2018; 94,000 compounds, 6.6% hits; Potency, µM (top dose mostly 115 µM), without a hit: at the highest dose activity change, negative = cytotoxicity, most hits filed as inhibitors; HEK 293 viability, ATP luminescence (CellTiter-Glo), 48-72 h; further: on the % scale 0 is the no-effect control and ±100 the full control effect; nearly all actives have a fitted effect of over 60% in size
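250 HEK 293 cells/well; compound by pintool; incubated 48 or 72 hr at 37 degree Celsius; CellTiter-Glo added, 10 min RT, luminescence imaged.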
GPT2 inh – Primary qHTS assay for inhibitors of Glutamate pyruvate transaminase 2 (GPT2) | 100,000 compounds, 0.25% hits | Potency, µM (series often up to 57.7 µM), for inactives: top-dose activity change, negative = inhibition, most hits filed as inhibitors | Recombinant GPT2, coupled pyruvate oxidase/HRP Amplex Red fluorescence | AID 1671188, 2021 | Alanine aminotransferase 2 (Homo sapiens), Q8TD30; further: on the % scale 0 is the no-effect control and ±100 the full control effect; nearly all actives have a fitted effect of over 60% in size
Target sequence (Q8TD30 whole entry, looked up): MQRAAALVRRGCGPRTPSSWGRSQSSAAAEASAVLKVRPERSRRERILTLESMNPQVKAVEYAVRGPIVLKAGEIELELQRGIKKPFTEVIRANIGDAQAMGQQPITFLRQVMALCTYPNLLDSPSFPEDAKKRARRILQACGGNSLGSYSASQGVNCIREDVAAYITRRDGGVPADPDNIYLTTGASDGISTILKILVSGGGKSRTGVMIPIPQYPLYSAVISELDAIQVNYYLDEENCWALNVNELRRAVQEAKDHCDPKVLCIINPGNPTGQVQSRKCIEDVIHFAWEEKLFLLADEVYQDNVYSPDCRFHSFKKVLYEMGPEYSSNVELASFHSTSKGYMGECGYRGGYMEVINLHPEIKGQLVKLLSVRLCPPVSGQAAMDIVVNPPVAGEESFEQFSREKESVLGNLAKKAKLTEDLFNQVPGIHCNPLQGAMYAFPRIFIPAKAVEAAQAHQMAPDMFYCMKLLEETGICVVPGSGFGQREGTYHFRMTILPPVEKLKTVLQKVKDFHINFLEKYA
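Inhibition is scored from Amplex Red fluorescence generated when pyruvate oxidase and HRP act on pyruvate released by GPT2. Reactions contain 10ng/uL enzyme, 250uM a-KG and 2mM L-alanine and run 30 min at room temperature.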
Luciferase inh – Firefly luciferase inhibition profiling of diverse chemical library using quantitative high-throughput screening; Luciferin 4-monooxygenase (Photinus pyralis), P08659; purified P. pyralis luciferase, luminescence, biochemical; Potency, µM (highest dose often 115 µM), hits mostly inhibitors; 76,000 compounds, 2.5% hits; AID 1347043, 2019; further: on the % scale 0 is the no-effect control and ±100 the full control effect; nearly all actives have a fitted effect of over 65% in size
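FLuc 10nM, D-luciferin 10uM, ATP 10uM, Mg acetate 10mM, Tris acetate pH 7.5, Tween/BSA; cpd qHTS; enzyme added last; CCD luminescence.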
3T3 cytotox – Cytotoxic Profiling in NIH 3T3 Cell Line of Diverse Libraries Using Quantitative High-Throughput Screening; NIH 3T3 viability, CellTiter-Glo ATP luminescence, 48-72 h; 94,000 compounds, 4.3% hits; Potency, µM (titrated, usually from 96.7 µM), for inactives: at the top dose activity change, negative = cytotoxicity, hits mostly inhibitors; further: on the % scale 0 is the no-effect control and ±100 the full control effect; nearly all actives have a fitted effect of over 55% in size
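Cytotoxicity was measured by CellTiter-Glo ATP luminescence after 48 or 72 h compound exposure at 37 °C. Mouse NIH 3T3 fibroblasts were seeded at 400 cells/well and dosed by 23 nL pin transfer.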
NPR1 antag – Natriuretic polypeptide receptor (hNpr1) antagonism - Primary qHTS; Potency, µM (top dose mostly 46.3 µM), inactives show at the top dose activity change, negative = inhibition, hits mostly inhibitors; 76,000 compounds, 1.6% hits; HEK293 hNpr1 GloSensor cGMP, ANP-stimulated luminescence; AID 1347048, 2019; Atrial natriuretic peptide receptor 1 (Homo sapiens), P16066; calls by dose curve; further: on the % scale 0 is the no-effect control and ±100 the full control effect; nearly all actives have a fitted effect of over 60% in size
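HEK293 cells stably expressing human Npr1 and cGMP GloSensor pGS-40F, loaded 2 h with 2% GloSensor reagent, given compound 30 min at room temperature. Luminescence read before and 20 min after 0.1 nM hNppA.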
NPR1 antag cnf – Natriuretic polypeptide receptor (hNpr1) antagonism - Confirmation | shares compounds with NPR1 antag | HEK293 hNpr1 cGMP GloSensor luminescence, ANP-stimulated | Potency, µM (titrated, usually from 57.6 µM), for the others: at the top dose activity change, negative = inhibition, usual class: inhibitors | 1,400 compounds, 76% hits | AID 1347044, 2019; calls by dose curve; further: nearly all actives have a fitted effect of over 70% in size
NPR2 antag – Natriuretic polypeptide receptor (hNpr2) antagonism - Subtype selectivity assay; shares compounds with NPR1 antag; AID 1347046, 2019; HEK293 hNpr2 GloSensor cGMP luminescence, CNP-stimulated; 1,400 compounds, 67% hits; Potency, µM (titrated, usually from 57.6 µM), inactives show at the highest dose activity change, negative = inhibition, hits mostly inhibitors; calls by dose curve; further: nearly all actives have a fitted effect of over 70% in size
FLuc counter – Natriuretic polypeptide receptor (hNpr1) antagonism - Confirmation firefly luciferase (FLuc) inhibition counterscreen. shares compounds with NPR1 antag. purified FLuc enzyme, luminescence, Km substrate. Potency, µM (top dose mostly 57.6 µM), for the others: top-dose activity change, negative = inhibition, hits mostly inhibitors. 1,400 compounds, 0.7% hits. AID 1347047, 2019; further: 0% is about no effect
GloSensor ctrl – Natriuretic polypeptide receptor (hNpr1) antagonism - Counterscreen GloSensor control cell line; Potency, µM (top dose mostly 57.6 µM), for the others: top-dose activity change, negative = inhibition, actives largely listed as inhibitors; AID 1347051, 2019; HEK293 GloSensor cGMP, SNP-stimulated, luminescence; 1,400 compounds, 69% hits; shares compounds with NPR1 antag; calls by dose curve; further: on the % scale 0 is the no-effect control and ±100 the full control effect; nearly all actives have a fitted effect of over 70% in size
* marks the source's active call; other numbers are inactive results; i = inactive; ? = inconclusive; . = no result shown; [ ] = remark or other dose. Compounds with a hit are over-represented: about 10% of the library has one in this group of screens. Unless noted, the call rests on the fitted dose curve; in most records, active means well fitted curve in the direction sought with a large enough effect; inconclusive means small, poorly fitted or top-dose-only effect, or another doubt; inactive means no such curve, though single readings can be large; an effect the other way counts as inactive or inconclusive. Potency means the concentration at half of the fitted maximal effect.

SMILES	HEK293 tox	GPT2 inh	Luciferase inh	3T3 cytotox	NPR1 antag	NPR1 antag cnf	NPR2 antag	FLuc counter	GloSensor ctrl
O=C(c1ccc[nH]1)N1CCCC(n2cc(-c3nc(-c4ccccc4)no3)nn2)C1 (configuration not stated)	?	i	?	?	?	.	.	.	.
COc1ccc(-c2noc(CC3CCN(C(=O)Cc4cccc(C)c4)CC3)n2)cc1	40µM*	i	i	?	13µM*	22µM*	19µM*	4%	17µM*
CCCn1cc(C(=O)NCC2COc3cc(OC)ccc3C2)c(C)n1 (configuration not stated)	?	i	i	?	11µM*	19µM*	22µM*	-1%	19µM*
COc1cccc(Nc2cc3c(cn2)CN(Cc2ccncc2)CCN3)c1	?	2%[88.5 µM]	?	?	-25%[70.6 µM]	.	.	.	.
CC(C)c1ccc(C(=O)N2CCC(Cc3nc(-c4ccc(F)cc4)no3)CC2)cc1	?	i	i	?	1.4µM*	1.4µM*	1.7µM*	0%	1.4µM*
C#CCNC(=O)c1nc2sccn2c1-c1ccc(C(F)(F)F)cc1	?	-11%[88.5 µM]	.	?	.	.	.	.	.
CC1(NC(=O)C2CC2)CN(c2ccc(Oc3ccccc3)cc2)C1	?	i	i	-28%[138 µM]	20µM*	18µM*	22µM*	-1%[86.2 µM]	16µM*
O=C(c1cccs1)N1CCC2(CC1)NCCc1c2[nH]c2ccccc12	?	i	i	?	-16%	.	.	.	.
CC1=NS(=O)(=O)N(C)C=C1C(=O)OCc1nc(-c2ccccc2Cl)no1	?	3%	i	-22%	-8%	.	.	.	.
Cc1ccc(CNC(=O)CCC2CCN(S(=O)(=O)c3ccccc3)CC2)cc1	-24%	-2%	i	?	-24%	-17%	-11%	3%	-13%
O=C(NCc1cccc(F)c1)c1csc(N2CCN(c3ccc(Cl)cc3)CC2)n1	?	-17%	i	-19%	13µM*	24µM*	24µM*	0%	22µM*
COC(=O)c1cccc(C(=O)N2CCC(Cc3nc(-c4ccc(OC)cc4)no3)CC2)c1	56µM*	i	i	?	6.3µM*	6.9µM*	8.6µM*	-7%	5.4µM*
COc1ccc(OC)c(S(=O)(=O)N[C@H]2CO[C@H]3[C@@H]2OC[C@H]3OC(=O)Nc2ccc(Oc3ccccc3)cc2)c1	?	-12%	i	?	8.9µM*	11µM*	14µM*	-7%	9.7µM*
Cn1ncc2c(C(=O)NCc3cccc(Cl)c3)cc(-c3ccccc3)nc21	-20%	i	.	-25%	.	.	.	.	.
